# Assay results as given in the supplement of paper PMC8540655.
# Unmarked numbers belong to inactive results.
# Tested on: Aedes aegypti larvae
# Assay: larval motility relative to same well at 0 h (fraction); higher = more motile (less active compound), active = 0.4 or less
# Details: 10 µM
# In short: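 Larvae (Aedes aegypti, hatched in pond salt solution with yeast at 25 °C and taken 18–24 h later) were plated at about 10 per 100 µL well. Compounds at 10 µM in 1% v/v DMSO were imaged with INVAPP at 0, 2 and 24 h, alongside solvent and larvicide controls on each plate. Reported relative motility is each well's score over its own starting score, as a median of three independent larval batches.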
Compound,larval motility (2 h),larval motility (24 h)
O=C(O)C(Cc1c[nH]c2ccccc12)N1C(=O)c2ccccc2C1=O (centres undefined),1.75,1.18
CN1CCN(c2ccc3[nH]c(-c4ccc5[nH]c(-c6ccc(O)cc6)nc5c4)nc3c2)CC1,0.732,1.11
O=C(NCc1ncc(C(F)(F)F)cc1Cl)c1c(Cl)cccc1Cl,1.3,1.42
NC1C2CC3CC(C2)CC1C3 (centres undefined),0.973,1.31
NC(=S)N/N=C/c1ncccc1N,0.987,0.773
O=C(O)c1ccc(-n2nc(-c3ccccc3O)nc2-c2ccccc2O)cc1,0.694,0.808
Cc1nc2ccc(Cl)cc2c(-c2ccccc2)c1CC(=O)O,0.615,1.02
O=c1oc2ccc(Br)cc2cc1CSc1ncc[nH]1,0.806,0.972
O=C(Nc1[nH]c(=O)ncc1F)c1ccccc1,0.527,0.773
Cc1ccc(S(=O)(=O)Nc2cccc3cccnc23)cc1,1.02,0.566
CC(=N)N1CC[C@H](SC2=C(C(=O)O)N3C(=O)[C@@H]([C@@H](C)O)[C@H]3C2)C1,1.05,0.809
Nc1nc2c(ncn2/C=C2/CC2(CO)CO)c(=O)[nH]1,0.842,0.573
Nc1ccc(-c2nc3cc(C(F)(F)F)ccc3n2C23CC4CC(CC(C4)C2)C3)cc1,1.1,1.22
CC(C)Nc1ncnc2c1cnn2-c1ccc(Cl)cc1,0.689,0.773
CC(C)c1cc2c(cc1S(=O)(=O)O)[C@@]1(C)CCC[C@@](C)(C(=O)O)[C@@H]1CC2,0.784,0.697
O=C(N[C@H](CCS)C(=O)N[C@H](Cc1ccccc1)C(=O)O)c1cc2ccccc2[nH]1,1.47,1.56

Compound,larval motility (2 h),larval motility (24 h)
CCc1cc(CCCOc2c(C)cc(-c3noc(C(F)(F)F)n3)cc2C)on1,0.695,0.658
Cn1c2ccccc2c(=O)c2c(O)cccc21,1.15,1.13
N#Cc1cc([N+](=O)[O-])ccc1Oc1ccccc1Cl,1.05,1.15
CCCCc1ccc(S(=O)(=O)Nc2cc(C)on2)cc1,0.511,0.633
O=C(Nc1cccc(C2=NCCN2)c1)c1ccc(-c2ccc(C(=O)Nc3cccc(C4=NCCN4)c3)cc2)cc1,0.648,0.961
c1cc(CN2CCCNCCNCCCNCC2)ccc1CN1CCCNCCNCCCNCC1,0.964,0.915
Cc1ncc([N+](=O)[O-])n1CC(C)O (centres undefined),1.43,1.55
Nc1nc(Nc2ccc3nc(-c4ccc(F)cc4)cc(N)c3c2)cc(-c2ccccc2)n1,0.547,0.261 (active)
COc1cc(C2C3=C(CC(C)(C)CC3=O)Nc3ccccc3N2C(C)=O)ccc1OCc1ccccc1 (centres undefined),0.542,0.617
Nc1cc(-c2nc3ccccc3[nH]2)n[nH]c1=O,1.17,1.18
N#Cc1c(F)c(Cl)c(NCc2ccccc2)c(C#N)c1F,0.585,0.978
C[C@@H](NC(=O)c1cccc(-c2c[nH]c(-c3cc4ccccc4cn3)n2)c1)c1ccc(F)cc1,0.628,0.997
CCOC(=O)N[C@@H]1CC[C@@H]2[C@@H](C1)C[C@H]1C(=O)O[C@H](C)[C@H]1[C@H]2/C=C/c1ccc(-c2cccc(F)c2)cn1,1.18,0.624
OC(Cn1cncn1)(Cn1cncn1)c1ccc(F)cc1F,1.05,0.875
CC(C)(C)c1cc(CCC(=O)N2CCC2)cc(C(C)(C)C)c1O,0.769,0.774
COc1ccc2sc3c(c2c1)NC(C)CNC3=O (centres undefined),0.748,0.959
